This note sets out measurements from PubChem BioAssay.

SMILES strings stand for the structures.

Sequence of Neurogenic locus notch homolog protein 3 (Homo sapiens) (Q9UM47 whole entry, looked up): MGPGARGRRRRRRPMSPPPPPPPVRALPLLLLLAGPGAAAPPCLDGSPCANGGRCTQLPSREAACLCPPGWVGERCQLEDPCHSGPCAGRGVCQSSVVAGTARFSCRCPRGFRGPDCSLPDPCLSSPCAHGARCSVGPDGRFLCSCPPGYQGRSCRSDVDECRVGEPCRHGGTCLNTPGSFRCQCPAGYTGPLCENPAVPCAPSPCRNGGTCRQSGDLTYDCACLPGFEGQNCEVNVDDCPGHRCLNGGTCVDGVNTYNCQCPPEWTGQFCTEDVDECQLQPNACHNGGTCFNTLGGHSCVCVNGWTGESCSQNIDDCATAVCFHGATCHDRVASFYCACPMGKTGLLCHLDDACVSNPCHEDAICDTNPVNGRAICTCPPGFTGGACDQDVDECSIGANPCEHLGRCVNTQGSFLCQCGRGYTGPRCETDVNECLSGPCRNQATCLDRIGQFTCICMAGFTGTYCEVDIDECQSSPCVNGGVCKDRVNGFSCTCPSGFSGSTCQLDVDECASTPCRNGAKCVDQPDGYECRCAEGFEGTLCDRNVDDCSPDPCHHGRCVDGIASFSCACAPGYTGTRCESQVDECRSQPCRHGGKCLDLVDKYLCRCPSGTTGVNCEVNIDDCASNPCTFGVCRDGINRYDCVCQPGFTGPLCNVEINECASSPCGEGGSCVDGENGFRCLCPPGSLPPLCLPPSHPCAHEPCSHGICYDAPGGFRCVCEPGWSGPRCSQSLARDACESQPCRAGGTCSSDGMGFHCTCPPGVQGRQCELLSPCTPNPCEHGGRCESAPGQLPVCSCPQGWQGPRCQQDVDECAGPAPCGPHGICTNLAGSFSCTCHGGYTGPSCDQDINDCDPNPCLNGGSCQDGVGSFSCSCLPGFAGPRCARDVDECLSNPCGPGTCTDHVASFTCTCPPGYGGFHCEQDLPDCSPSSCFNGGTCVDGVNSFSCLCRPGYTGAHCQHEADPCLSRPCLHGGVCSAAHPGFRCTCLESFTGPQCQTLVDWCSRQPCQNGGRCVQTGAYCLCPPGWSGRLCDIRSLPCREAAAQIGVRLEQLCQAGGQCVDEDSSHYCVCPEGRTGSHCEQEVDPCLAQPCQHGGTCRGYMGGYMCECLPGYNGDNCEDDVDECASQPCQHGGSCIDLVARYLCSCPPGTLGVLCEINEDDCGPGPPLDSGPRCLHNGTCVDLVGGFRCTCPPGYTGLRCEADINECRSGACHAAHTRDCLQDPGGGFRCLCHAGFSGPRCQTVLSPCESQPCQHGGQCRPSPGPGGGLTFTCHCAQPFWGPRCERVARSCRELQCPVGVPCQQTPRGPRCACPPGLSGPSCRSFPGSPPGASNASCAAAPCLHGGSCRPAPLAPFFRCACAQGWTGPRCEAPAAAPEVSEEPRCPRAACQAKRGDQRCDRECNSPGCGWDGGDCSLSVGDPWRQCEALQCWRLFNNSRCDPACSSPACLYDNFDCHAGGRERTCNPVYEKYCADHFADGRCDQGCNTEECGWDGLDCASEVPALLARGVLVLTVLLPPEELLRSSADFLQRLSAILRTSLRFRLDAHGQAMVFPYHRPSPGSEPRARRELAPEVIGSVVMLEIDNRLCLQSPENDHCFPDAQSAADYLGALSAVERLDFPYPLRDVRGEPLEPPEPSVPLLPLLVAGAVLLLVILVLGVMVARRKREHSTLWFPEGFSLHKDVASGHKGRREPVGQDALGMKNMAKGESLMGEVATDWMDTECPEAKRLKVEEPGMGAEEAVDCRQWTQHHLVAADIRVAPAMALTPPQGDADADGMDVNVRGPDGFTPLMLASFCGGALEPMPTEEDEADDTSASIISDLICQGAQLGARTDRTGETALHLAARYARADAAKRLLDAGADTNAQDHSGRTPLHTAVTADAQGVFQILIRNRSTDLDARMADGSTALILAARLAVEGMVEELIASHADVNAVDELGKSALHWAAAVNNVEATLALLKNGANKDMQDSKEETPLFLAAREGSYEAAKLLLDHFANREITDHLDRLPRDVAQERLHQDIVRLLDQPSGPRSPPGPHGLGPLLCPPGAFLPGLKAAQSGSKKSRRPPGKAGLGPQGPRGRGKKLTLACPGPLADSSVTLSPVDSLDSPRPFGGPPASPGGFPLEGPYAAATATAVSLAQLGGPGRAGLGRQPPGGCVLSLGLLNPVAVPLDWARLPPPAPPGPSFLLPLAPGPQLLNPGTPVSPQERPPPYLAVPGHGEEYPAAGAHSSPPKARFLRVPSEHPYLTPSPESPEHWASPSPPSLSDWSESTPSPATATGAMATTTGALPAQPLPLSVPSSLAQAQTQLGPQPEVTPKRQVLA

The first test addresses Neurogenic locus notch homolog protein 3 (Homo sapiens) (UniProt Q9UM47). Put plainly: NOTCH3 binders on small-molecule microarray, primary screen, biochemical, 635/667 nm fluorescence (AID 1096). The settings on record: NOTCH3 binding, 635 nm fluorescence, higher = more signal.
As for `CCOC(=O)C1=CC[C@@H](c2ccccc2)N(S(=O)(=O)c2ccc(C)cc2)C1`, the composite z-score was -0.198.
Same read-out and setting: to `CCOC(=O)[C@H]1C/C=C/C[C@H](C(=O)OCC)C(=O)O[C@H]2[C@@H](OC)O[C@H](CO)[C@@H](OC(=O)Nc3ccc(OC)cc3)[C@@H]2OC1=O` belongs 1.09.
On the same count and under the same terms, in the case of `COC(=O)[C@H](Cc1ccccc1)N1CC(/C=C/C2CC2)=C[C@@H]1[C@@H](O)Cc1ccccc1` it was 0.9; in that of `Cc1ccc(F)cc1S(=O)(=O)N[C@@H]1CCN(Cc2ccc(Oc3ccccc3)cc2)C1`, 0.551; in that of `COCCOC(=O)N1C(=O)[C@@]2(c3cc(C#Cc4ccc(OC)cc4)ccc31)[C@H](C(=O)NC[C@H](O)c1ccccc1)[C@H]1C(=O)O[C@H](c3ccccc3)[C@H](c3ccccc3)N1[C@@H]2c1ccc(O)cc1`, 1.05.
`CN(C)CCCNC(=O)[C@@H]1c2ccccc2C(=O)N(CC23CC4CC(CC(C4)C2)C3)[C@H]1c1ccc(CO)cc1` registered a composite z-score of 1.05.
`CCOC(=O)[C@@H]1[C@@H]2C(=O)N(CC)C(=O)[C@@H]2C[C@@H]1Sc1ccccc1` showed a composite z-score of 0.722.
On to `CC(C)C(=C=CC[C@@H](O)c1ccccc1OCCO)C[C@@H](O)COCc1ccccc1`, for which the composite z-score turned out to be 0.388.

Test system in another test: not listed separately
Put plainly: small-molecule microarray binders of probe aEGFR, primary screen, biochemical, biotinylated probe, 635/667 nm fluorescence (AID 1097).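 Further: probe is a biotinylated anti-EGFR antibody binding compounds printed on slides; score combines fluorescence near 667 nm and signal to noise of each spot.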 The settings on record: higher = more signal.
With `CC(C)C(O)C1C=CC2C(=O)N(C)C(=O)C2N1Nc1ccccc1` (centres undefined), the composite z-score was 0.515.
Turning to `Cc1c(NC(=O)/C(C#N)=C/C=C/c2ccc(N(C)C)cc2)c(=O)n(-c2ccccc2)n1C`, the composite z-score was 0.118.
Regarding `COc1cc(CO)cc(I)c1O[C@H]1C=C(C(=O)NCCO)C[C@@H](N(Cc2ccc(F)cc2)C(=O)C2CCCO2)[C@@H]1O` (some centres undefined), the composite z-score was -0.158.
Turning to `O=C1C[C@@](C(=O)NCC(F)(F)F)(c2ccc([N+](=O)[O-])cc2)[C@@H](c2ccc(CO)cc2)N1C1CCCCC1`, the composite z-score is -0.0271.
For `COC(=O)Cn1c(C(=O)N2CCCC2)cc2c1C[C@H]1CN(C(=O)c3ccccc3)[C@@](Cc3ccc(F)cc3)(C(=O)OC)[C@@H]21`, the composite z-score is -0.363.
Same read-out and setting: in the case of `O=C(CS)NCCCCCCNC(=O)[C@H]1C[C@H]2C(=O)N[C@@H](Cc3ccccc3)C(=O)N2[C@H]1c1cccc(OCCO)c1` it was 0.14; in that of `COc1cc2c(cc1OC)CN(C(=O)[C@H]1[C@@H]3C(=O)O[C@@H](c4ccccc4)[C@@H](c4ccccc4)N3[C@@H](c3ccc(OCCO)cc3)[C@]13C(=O)Nc1ccc(C#CC4(O)CCCCCC4)cc13)CC2`, 0.678.
The same measure, in the same setting: in the case of `O=C1O[C@H](c2ccccc2)[C@H](c2ccccc2)N2[C@H]1[C@@H](C(=O)O)[C@]1(C(=O)Nc3ccccc31)[C@H]2c1ccc(O)cc1` it was -0.257.
As for `CC(=O)N1Cc2ccccc2C[C@]2(N=C(c3ccc(OCCCO)cc3)O[C@@H]2c2ccccc2)C1=O`, the composite z-score is 0.0557.
For `Cc1ccc(S[C@]2(C(=O)O)CC(=O)N(Cc3ccccc3Cl)[C@@H]2c2ccc(CO)cc2)cc1`, the composite z-score is -0.119.
For the compound `COc1c(C)cc(-c2cc3c(c(-c4ccccc4)n2)[Si](C(C)C)(C(C)C)OC3)cc1C`, the composite z-score is -0.0262.
On the same count and under the same terms, to `O=C(CCCCCCC(=O)Nc1ccccc1)N/N=C/c1ccccc1` belongs -0.117; to `CCOC(=O)C[C@H]1[C@H](OC(=O)Cc2ccc3c(c2)OCO3)[C@@H](NC(=O)C2CCCCC2)c2cc(OCCCO)ccc2N1C(=O)c1ccc2ccccc2n1`, 0.0428; to `O=C(NC1CC1)[C@@H]1c2ccccc2C(=O)N(Cc2ccccc2)[C@H]1c1ccc(CO)cc1`, -0.366.
Turning to `NC(N)=NCc1cn(CCc2c[nH]c3ccccc23)nn1`, the composite z-score was 0.128.
Regarding `COCCCNC(=O)[C@@]1(Sc2ccc(C)cc2)CC(=O)N(Cc2cc(C(F)(F)F)cc(C(F)(F)F)c2)[C@@H]1c1ccc(CO)cc1`, the composite z-score was -0.0531.
With `O=C1O[C@@H](c2ccccc2)[C@@H](c2ccccc2)N2[C@@H](c3ccc(O)cc3)[C@]3(C(=O)Nc4ccc(C#CC5=CCCCC5)cc43)[C@@H](C(=O)N3CCN(c4ncccn4)CC3)[C@H]12`, the composite z-score was -0.115.
Take `COCCOC(=O)N1C(=O)[C@@]2(c3cc(C#CC4=CCCCC4)ccc31)[C@H](c1ccccc1OCCO)N1[C@H](c3ccccc3)[C@H](c3ccccc3)OC(=O)[C@H]1[C@@H]2C(=O)N1CCc2cc(OC)c(OC)cc2C1`: the composite z-score is -0.33.
In the case of `CC[C@H]1C2=C3C(CC[C@H]4C(OCc5ccc(F)cc5C(F)(F)F)OC[C@](C)([C@@H]34)N(C(=O)OC(C)(C)C)C2)C2COC(=O)OCC21` (some centres undefined), the composite z-score was -0.117.
Same read-out and setting: to `CO[C@H]1O[C@H](CO)[C@@H](OC(=O)Nc2ccccc2-c2ccccc2)[C@H](OC(=O)Nc2ccc3c(c2)OCO3)[C@@H]1OC(=O)Nc1ccc2c(c1)OCO2` belongs -0.0177.
For the compound `COCCCNC(=O)[C@@]1(Sc2ccc(C)cc2)CC(=O)N(C2Cc3ccccc3C2)[C@@H]1c1ccc(CO)cc1I`, the composite z-score is -0.251.
Consider `Cc1ccc(S[C@]2(C(=O)NCc3ccccc3)CC(=O)N(C(C)C)[C@@H]2c2ccc(CO)cc2I)cc1`, for which the composite z-score is -0.229.
In turn, `CC(C)C(O)C1C=CC2C(=O)N(C)C(=O)C2N1N(c1ccccc1)c1ccccc1` (centres undefined) yielded a composite z-score of 0.102.
In the case of `O=C1OCC=C[C@H]2OC34C=CCN(Cn5nnc6ccccc65)C(=O)[C@H]3N(CCCCCCO)C(=O)[C@@H]4[C@@H]12` (some centres undefined), the composite z-score is -0.195.
As for `COC(=O)[C@@]1(Cc2ccccc2)[C@H]2c3cc(C(=O)N4CCCC4)n(Cc4cc(F)cc5c4OCOC5)c3C[C@H]2CN1C(=O)c1ccccc1`, the composite z-score was found to be 0.115.
For `O=C(O)[C@H](Cc1ccccc1)n1cc(-c2ccccn2)nn1`, the composite z-score was -0.042.
In turn, `CN(C)CCCNC(=O)[C@@]1(c2ccc([N+](=O)[O-])cc2)CC(=O)N(CC23CC4CC(CC(C4)C2)C3)[C@@H]1c1ccc(CO)cc1` showed a composite z-score of 0.0529.
Same read-out and setting: in the case of `CCOC(=O)C[C@H]1[C@H](OC(=O)c2ccc(-c3ccccc3)cc2)[C@@H](NC(=O)c2ccc3ccccc3n2)c2cc(OCCCO)ccc2N1C(=O)c1ccccc1` it was 0.0026; in that of `CCOC(=O)C1=CC[C@@H](c2ccccc2)N(S(=O)(=O)c2ccc(C)cc2)C1`, -0.0521; in that of `CCOC(=O)[C@H]1C/C=C/C[C@H](C(=O)OCC)C(=O)O[C@H]2[C@@H](OC)O[C@H](CO)[C@@H](OC(=O)Nc3ccc(OC)cc3)[C@@H]2OC1=O`, -0.0737.
Consider `COC(=O)[C@H](Cc1ccccc1)N1CC(/C=C/C2CC2)=C[C@@H]1[C@@H](O)Cc1ccccc1`, for which the composite z-score turned out to be 0.009.
`Cc1ccc(F)cc1S(=O)(=O)N[C@@H]1CCN(Cc2ccc(Oc3ccccc3)cc2)C1`: the composite z-score was -0.0953.
`COCCOC(=O)N1C(=O)[C@@]2(c3cc(C#Cc4ccc(OC)cc4)ccc31)[C@H](C(=O)NC[C@H](O)c1ccccc1)[C@H]1C(=O)O[C@H](c3ccccc3)[C@H](c3ccccc3)N1[C@@H]2c1ccc(O)cc1` displayed a composite z-score of 0.268.
Turning to `CN(C)CCCNC(=O)[C@@H]1c2ccccc2C(=O)N(CC23CC4CC(CC(C4)C2)C3)[C@H]1c1ccc(CO)cc1`, the composite z-score was -0.0801.
On to `CCOC(=O)[C@@H]1[C@@H]2C(=O)N(CC)C(=O)[C@@H]2C[C@@H]1Sc1ccccc1`, for which the composite z-score is 0.113.
The compound `CC(C)C(=C=CC[C@@H](O)c1ccccc1OCCO)C[C@@H](O)COCc1ccccc1` displayed a composite z-score of 0.001.
